Our source for the outcome and AC50 values is PubChem BioAssay (EPA / NIEHS).

Results filed as inconclusive are left out. The source made the active and inactive calls. Rule for the calls: active = hit-call score of the fitted dose curve at least 0.9, where 1 is the maximum; inconclusive = response in the unintended direction; inactive = score below 0.9.

Chain of Cytochrome P450 3A4 (Homo sapiens) (P08684 whole entry, looked up): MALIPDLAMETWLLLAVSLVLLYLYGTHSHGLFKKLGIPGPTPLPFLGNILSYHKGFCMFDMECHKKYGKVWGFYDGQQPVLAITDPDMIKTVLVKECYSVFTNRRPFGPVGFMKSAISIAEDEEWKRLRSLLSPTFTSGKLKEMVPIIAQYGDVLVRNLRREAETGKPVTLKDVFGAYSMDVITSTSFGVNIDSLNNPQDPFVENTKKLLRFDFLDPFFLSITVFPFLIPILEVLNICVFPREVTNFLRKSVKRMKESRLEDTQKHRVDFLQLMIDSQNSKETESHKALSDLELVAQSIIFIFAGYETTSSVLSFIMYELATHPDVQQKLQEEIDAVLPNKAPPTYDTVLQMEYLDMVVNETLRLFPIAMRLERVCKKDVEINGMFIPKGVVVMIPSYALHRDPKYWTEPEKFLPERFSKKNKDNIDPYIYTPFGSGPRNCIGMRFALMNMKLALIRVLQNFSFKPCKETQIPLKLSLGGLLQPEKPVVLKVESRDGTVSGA

Read-out in this assay: Cytochrome P450 3A4 (Homo sapiens) (UniProt P08684)
Nature of the assay: CLD_CYP3A4_24hr: CellzDirect (CLD) Gene Expression Assay for xenobiotic metabolism (CYP3A4) at 24 hours (AID 2283689). On the procedure:
CLD_24hr is a cell-based, multiplexed-readout assay that uses hepatocyte, a human liver primary cell, with measurements taken at 24 hours after chemical dosing in a 96-well plate.CLD_CYP3A4_24hr is one of 16 assay component(s) measured or calculated from the CLD_24hr assay. It is designed to make measurements of mRNA induction, a form of inducible reporter, as detected with chemiluminescence signals by Quantitative Nuclease Protection Assay (qNPA) technology.Data from the assay component CLD_CYP3A4_24hr was analyzed at the endpoint, CLD_CYP3A4_24hr, in the positive analysis fitting direction relative to DMSO as the negative control and baseline of activity. Using a type of inducible reporter, gain-of-signal activity can be used to understand changes in the reporter gene as they relate to the gene CYP3A4. Furthermore, this assay endpoint can be referred to as a primary readout. To generalize the intended target to other relatable targets, this assay endpoint is annotated to the cyp intended target family, where subfamily is xenobiotic metabolism.
Human hepatocyte cultures were treated daily for two consecutive days with fresh dosing solutions containing appropriate concentrations of the 320 ToxCast chemicals (chemical identities were blinded to CellzDirect and other ToxCast collaborators), vehicle control (0.2% DMSO), and positive control inducers as summarized in Table 1. Due to the large number of treatment groups and chemicals examined, the ToxCast chemicals were divided into two groups (spanning two independent cultures of hepatocytes from separate donor preparations (Hu778: ToxCast plates 1 and 2; Hu776: ToxCast plates 3 and 4). Each preparation of human hepatocyte cultures was treated with respective vehicle control, medium only control, set of six positive controls/reference chemicals for the five hepatic receptor pathways, and a subset of eight of the ToxCast chemicals (indoxacarb, pyrithiobac-sodium, norflurazon, cyhalofop-butyl, methomyl, thiram, acetochlor, and propiconazole). These replicate data, coupled with internal replicates designed within the blinded ToxCast chemical library, provided additional data to evaluate interindividual differences between hepatocyte preparations and their potential impact on chemical profiles.Cell morphology and integrity were evaluated using phase-contrast microscopy as an indicator of hepatocyte cell health (Tyson & Green, 1987). Cultures for each treatment group (i.e., media, vehicle [0.2% DMSO], positive control inducers [multiple concentrations], and the ToxCast chemicals [multiple concentrations]) were observed and cell morphology was assessed relative to vehicle control cultures at each harvest time point (0, 6, 24, or 48 h). […] Images were evaluated at the conclusion of the study to assess changes in cell integrity and account for the effects of chemical exposure on uncharacteristic changes in concentration-dependent gene expression profiles. The results from these determinations of apparent cytotoxicity were annotated (yes/no) alongside the corresponding qNPA data for reference.At the conclusion of each treatment period, hepatocyte cultures (96-well) were washed with 1 volume of HBSS, lysed by addition of 25 ul ArrayPlate lysis buffer (HTG, Tucson, AZ), and 70 ul/well of Denaturation Oil, denatured by incubation at 95C for 10 min, and frozen at approximately -70C until analysis by nuclease protection assay (qNPA) (Roberts et al., 2007). For qNPA analysis, cell lysates were thawed at 50C for approximately 30 min, qNPA probes were added, and samples were incubated at 95C for 10 min to begin the detection process by denaturing the target RNA, dissociating the duplexes and secondary structure hybridization. At the conclusion of the hybridization period, S1 nuclease reagent was added to each sample to digest all nonprotected nucleotides at 50C for 60-90 min. […]
On to `O=S(=O)(O)C(F)(F)C(F)(F)C(F)(F)C(F)(F)C(F)(F)C(F)(F)C(F)(F)C(F)(F)F`, for which the call was inactive.
Turning to `CCc1ccc(C(=O)NN(C(=O)c2cc(C)cc(C)c2)C(C)(C)C)cc1`, the AC50 is 3.67 µM (active).
Still for that read-out and setting: to `O=S1OCC2C(CO1)C1(Cl)C(Cl)=C(Cl)C2(Cl)C1(Cl)Cl` (stereo not drawn) belongs 20 µM (active).
Consider `O=C(O)CCCOc1ccc(Cl)cc1Cl`, for which the compound was classed as inactive.
`O=C(O)C(F)(F)C(F)(F)C(F)(F)C(F)(F)C(F)(F)C(F)(F)C(F)(F)F`: the AC50 was 20 µM (active).
`CC(C)N(C(=O)COc1nnc(C(F)(F)F)s1)c1ccc(F)cc1`: the result was inactive.
Regarding `CC1(c2ccc(Oc3ccccc3)cc2)OC(=O)N(Nc2ccccc2)C1=O` (stereo not drawn), the result was inactive.
Take `CCOC1Oc2ccc(OS(C)(=O)=O)cc2C1(C)C` (stereo not drawn): the AC50 is 20 µM (active).
Take `CCC(C)(NC(=O)c1cc(Cl)c(C)c(Cl)c1)C(=O)CCl` (stereo not drawn): the AC50 was 4.49 µM (active).
`O=[N+]([O-])/N=C1\NCCN1Cc1ccc(Cl)nc1`: the compound was classed as inactive.
As for `CCS(=O)(=O)c1cccnc1S(=O)(=O)NC(=O)Nc1nc(OC)cc(OC)n1`, the AC50 was 20 µM (active).
Take `COP(=S)(OC)Oc1ccc(SC)c(C)c1`: the outcome was inactive.
On to `CNC(=O)Oc1ccccc1OC(C)C`, for which the AC50 is 5.41 µM (active).
On to `CC1(C)C(C=C(Cl)Cl)C1C(=O)OC(C#N)c1ccc(F)c(Oc2ccccc2)c1` (stereo not drawn), for which the compound was called inactive.
In the case of `CNC(=O)/C=C(\C)OP(=O)(OC)OC`, the result was inactive.
For the compound `C[C@H]1[C@H](c2ccc(Cl)cc2)SC(=O)N1C(=O)NC1CCCCC1`, the AC50 was 3.56 µM (active).
For `Cc1cc(C)nc(NC(=O)NS(=O)(=O)c2ccccc2C(=O)OC2COC2)n1`, the AC50 is 20 µM (active).
Still for that read-out and setting: under `CCCN(CCC)c1c([N+](=O)[O-])cc(C(F)(F)F)cc1[N+](=O)[O-]` stands 5.68 µM (active).
Consider `COC(=O)c1ccccc1S(=O)(=O)NC(=O)Nc1nc(C)nc(OC)n1`, for which the result was inactive.
Regarding `CCOc1nc(NC)nc(NC(=O)NS(=O)(=O)c2ccccc2C(=O)OC)n1`, the compound was called inactive.
As for `CCC(C)(C)C(=O)OC1=C(c2ccc(Cl)cc2Cl)C(=O)OC12CCCCC2`, the AC50 is 0.0493 µM (active).
On the same count and under the same terms, to `CCC(C)Nc1c([N+](=O)[O-])cc(C(C)(C)C)cc1[N+](=O)[O-]` (stereo not drawn) belongs 3.84 µM (active).
Regarding `O=[N+]([O-])c1c(Cl)c(Cl)c(Cl)c(Cl)c1Cl`, the outcome was inactive.
Regarding `CCN(CC)C(=O)SCc1ccc(Cl)cc1`, the AC50 is 20 µM (active).
Consider `O=C(NC(=O)c1c(F)cccc1F)Nc1ccc(OC(F)(F)C(F)OC(F)(F)F)c(Cl)c1` (stereo not drawn), for which the compound was called inactive.
Still for that read-out and setting: under `N#Cc1c(Cl)c(Cl)c(Cl)c(C#N)c1Cl` stands “inactive”; under `OCCOc1ccccc1`, “inactive”.
On to `CCOCN(C(=O)CCl)c1c(C)cccc1CC`, for which the AC50 was 3 µM (active).
The same measure, in the same setting: to `CCCN(CCOc1c(Cl)cc(Cl)cc1Cl)C(=O)n1ccnc1` belongs 0.57 µM (active).
For `CNC(=O)Oc1cccc(N=CN(C)C)c1`, the compound was called inactive.
The same measure, in the same setting: under `COP(=S)(OC)Oc1ccc([N+](=O)[O-])cc1` stands “inactive”.
Consider `CC(C)OC(=O)Nc1cccc(Cl)c1`, for which the AC50 was 16 µM (active).
In the case of `Oc1ccc(Cl)cc1Cc1ccccc1`, the outcome was inactive.
For `COC(=O)c1ccccc1S(=O)(=O)NC(=O)N(C)c1nc(C)nc(OC)n1`, the call was inactive.
Consider `Clc1ccccc1-c1nnc(-c2ccccc2Cl)nn1`, for which the AC50 was 3.97 µM (active).
As to `COC(=O)c1ccccc1CS(=O)(=O)NC(=O)Nc1nc(OC)cc(OC)n1`, the outcome was inactive.
For the compound `CC(C)(C)C(O)/C(=C\c1ccc(Cl)cc1Cl)n1cncn1` (stereo not drawn), the AC50 was 0.98 µM (active).
`Cc1[nH]c(=O)n(C(C)(C)C)c(=O)c1Cl`: the call was inactive.

A word on the AC50: it is the midpoint of the concentration-response curve, whichever way the signal moves.
